Consider 16 compounds from PubChem BioAssay (NCATS).

“And” between values parts separate entries of the source, which are not always exact repeats. Identical values can stand only once. Results filed as inconclusive are left out. Some compounds were tested as several samples or in several runs, with calls that do not always agree. The source made the active and inactive calls. Calls come from the whole dose curve; as a rule, active = well fitted inhibition curve with a large enough effect; inconclusive = small, poorly fitted or top-dose-only effect; inactive = no such curve, though single readings can be large or run the other way.
% is set by controls: 0 for no effect and ±100 for the full control effect; potency is the fitted concentration of half-maximal effect.

Sequence of Cytochrome P450 2C9 (Homo sapiens) (P11712 whole entry, looked up): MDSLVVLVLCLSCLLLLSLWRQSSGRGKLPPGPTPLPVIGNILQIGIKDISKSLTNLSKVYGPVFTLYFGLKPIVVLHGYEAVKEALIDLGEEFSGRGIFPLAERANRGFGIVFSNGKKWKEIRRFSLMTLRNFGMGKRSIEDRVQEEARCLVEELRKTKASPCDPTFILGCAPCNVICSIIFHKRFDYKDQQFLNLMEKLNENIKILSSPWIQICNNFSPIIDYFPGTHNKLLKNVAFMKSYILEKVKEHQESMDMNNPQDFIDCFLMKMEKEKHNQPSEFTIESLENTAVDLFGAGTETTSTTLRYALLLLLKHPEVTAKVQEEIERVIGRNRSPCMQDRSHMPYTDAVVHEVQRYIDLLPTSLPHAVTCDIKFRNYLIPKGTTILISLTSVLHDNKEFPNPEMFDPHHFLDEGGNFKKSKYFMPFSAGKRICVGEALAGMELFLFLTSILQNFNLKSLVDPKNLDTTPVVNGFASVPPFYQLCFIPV

The assay deals with Cytochrome P450 2C9 (Homo sapiens) (UniProt P11712). The assay can be described thus: qHTS Assay for Inhibitors and Substrates of Cytochrome P450 2C9 (AID 883). Note: nearly all actives have a fitted effect of over 60% in size. As to conditions: recombinant CYP2C9, luciferin-H luminescence, 60 min; series mostly up to 57.1 µM; activity change, negative = inhibition: at the top concentration. How it is done:
NIH Molecular Libraries Screening Centers Network [MLSCN] NIH Chemical Genomics Center [NCGC] MLSCN Grant: None NCGC Assay Overview: The P450 gene superfamily is involved in the metabolism and clearance of xenobiotics. This assay used human CYP2C9 to measure the hydroxylation of deoxyluciferin (Luciferin-H; P450 Glo-Buffer) to luciferin. The luciferin is then measured by luminescence after the addition of a luciferase detection reagent. Luciferin-H concentration in the assay was equal to its Michaelis constant KM for CYP2C9. Inhibitors and some substrates limit the production of luciferin, and decrease measured luminescence.
NCGC Assay Protocol Summary: Two uL of enzyme and substrate mix (final concentrations: 10nM CYP2C9, 100uM Luciferin-H, 25mM KPO4) were dispensed into a white, solid bottom 1536-well microtiter plate. 23nL of compound was transferred by a pin tool. The plate was incubated at 37C for 10 min. Two uL of an NADPH regeneration solution (Promega supplied reagent) was dispensed and the reaction was allowed to continue for 60 min at 37C. Then the reaction was stopped by reconstituted P450 Glo-Buffer. After another 20 min of incubation the plate was read on the ViewLux (Perkin Elmer) at 60 sec exposure and 2x2 binning. This protocol was carried out with Promega-Glo reagents and further information can be found at http://www.promega.com/tbs/tb325/tb325.pdf. Data were normalized to the to AC100 inhibition (57uM sulphaphenazole). Keywords: P450, CYP2C9, Luciferase, MLSMR, MLSCN, NIH Roadmap, qHTS, NCGC
A general note: qHTS replaces the single test concentration by a dilution series.
As to `O=C1c2ccccc2-c2n[nH]c3cccc1c23`, the “activity change, negative = inhibition” value was 31.9% (inactive).

For the compound `Cc1cc(O)c2c(c1)C(=O)c1cc(O)cc(O)c1C2=O`, the Potency was 3.98 µM (active).

For the compound `CCOC(=O)C1=C(O)C(=O)N(Cc2ccccc2)C1`, the Potency was 3.98 µM (active).

`O=C(NCCO[N+](=O)[O-])c1cccnc1`: the Potency is 2 µM (active).

On to `Oc1ccc(-c2nc(-c3ccc(F)cc3)c(-c3ccncc3)[nH]2)cc1`, for which the Potency was 7.94 µM (active).

`O=C(CCc1ccc(O)cc1)c1c(O)cc(O)cc1O`: the Potency was 2.51 µM (active).

Regarding `CCc1nc(N)nc(N)c1-c1ccc(Cl)cc1`, the result was inactive.

`Cc1nc2n(c(=O)c1CCN1CCC(c3noc4cc(F)ccc34)CC1)CCCC2`: the outcome was inactive.

As for `Cc1cccc(C#Cc2ccccc2)n1`, the Potency result was “inactive and 10 µM (active)”.

For `Cc1ccc(C)c(OCCCC(C)(C)C(=O)O)c1`, the Potency was 6.31 µM (active).

On to `O=c1c(O)c(-c2ccc(O)cc2O)oc2cc(O)cc(O)c12`, for which the Potency is 10 µM (active).

On to `Cc1cc(=O)oc2cc(O)ccc12`, for which the “activity change, negative = inhibition” value was 34% [at 25.6 µM] (inactive).

Take `CC1(C)C(=O)N(CCN2CCC(C(=O)c3ccc(F)cc3)CC2)c2ccccc21`: the “activity change, negative = inhibition” value is 69.7% (inactive).

`CCN(CC)C(=S)SSC(=S)N(CC)CC`: the Potency was 2.51 µM (active) and 398 nM (active).

With `CC(=O)Nc1ccc(O)cc1`, the outcome was inactive.

Turning to `C[C@H](Cc1ccc(O)c(O)c1)[C@@H](C)Cc1ccc(O)c(O)c1`, the Potency was 1.58 µM (active).
